Data: the supplement of paper PMC3334620
The full ranking holds about 33,000 sequences; the median of “E-score (-0.5 to 0.5)” is about -0.041, and the highest 2% start at about 0.37. The list comes from a sample in which the highest values are over-represented; it also holds similar and randomly drawn sequences.

Each sequence was assayed against T1, Ecm22 (UniProt Q05958) (assay: PBM E-score (8-mer binding enrichment) (E-score (-0.5 to 0.5)); higher = stronger / more preferred TF binding). Details: protein concentration: 200 nM; construct: GST-full length.
T1 sequence: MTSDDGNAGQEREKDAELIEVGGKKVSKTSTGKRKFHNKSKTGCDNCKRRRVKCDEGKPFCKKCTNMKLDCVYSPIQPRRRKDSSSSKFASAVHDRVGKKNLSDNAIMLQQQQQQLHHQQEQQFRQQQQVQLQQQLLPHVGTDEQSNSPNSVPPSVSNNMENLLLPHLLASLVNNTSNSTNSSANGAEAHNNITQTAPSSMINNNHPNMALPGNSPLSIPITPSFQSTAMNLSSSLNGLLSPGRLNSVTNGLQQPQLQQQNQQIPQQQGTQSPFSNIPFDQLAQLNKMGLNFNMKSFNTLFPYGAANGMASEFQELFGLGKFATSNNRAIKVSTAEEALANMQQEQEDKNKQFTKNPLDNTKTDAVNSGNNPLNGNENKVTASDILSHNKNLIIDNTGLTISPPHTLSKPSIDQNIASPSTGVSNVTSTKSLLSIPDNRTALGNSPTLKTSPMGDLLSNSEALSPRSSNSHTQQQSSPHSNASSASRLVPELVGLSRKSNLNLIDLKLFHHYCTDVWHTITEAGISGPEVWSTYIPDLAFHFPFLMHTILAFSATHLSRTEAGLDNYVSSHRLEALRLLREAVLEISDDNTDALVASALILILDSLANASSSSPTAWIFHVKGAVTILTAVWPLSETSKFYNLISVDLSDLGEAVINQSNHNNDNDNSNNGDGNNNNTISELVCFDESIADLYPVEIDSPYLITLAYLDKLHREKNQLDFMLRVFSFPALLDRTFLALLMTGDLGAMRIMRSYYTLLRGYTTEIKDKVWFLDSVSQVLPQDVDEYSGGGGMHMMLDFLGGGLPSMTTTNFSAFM
Method: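 Universal 'all 10-mer' protein binding microarrays (Agilent AMADID 015681) probed with GST-tagged S. cerevisiae TFs (full-length or DBD) made by in vitro transcription/translation (PURExpress), about 100-200 nM. Bound TF was detected with fluorescent anti-GST. Each ungapped 8-mer (which stands for itself and its reverse complement) is scored by the PBM enrichment score (E-score), a modified Wilcoxon-Mann-Whitney statistic from -0.5 to +0.5, computed with the Universal PBM Analysis Suite. Scale: above 0.35 generally sequence-specific binding.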

Sequence	PBM E-score
AAACGACG	0.465
GCACGGCA	-0.0485
TAGTACGA	0.443
GATACGCC	0.162
CATACGGC	0.3
ATACGATG	0.472
AAGAGGCT	-0.268
CAGCGAGA	0.0257
GCGAACGC	0.138
GCCGTTCA	0.229
ACGAGCGC	0.327
CGTTCAAG	0.335
AGTACGGC	0.339
AGTATTTA	-0.0192
GTAGGTCA	-0.0922
TGTATACA	0.0967
ATAGGAGC	-0.162
GTAAACTA	0.188
ATCACAAG	-0.0512
GTGTATAA	-0.026
AAGTTTTC	0.0919
GCACGTTA	0.0282
CGTATGAG	0.354
CCCCTCTA	-0.112
CACGGCGA	0.0797

Sequence	PBM E-score
ACGACCAG	0.319
CTTTACGC	0.211
CTTTCGCA	0.00706
TCAAACAA	-0.155
AGTTCGTA	0.449
CGATCTAG	0.00932
AAAGGAGT	-0.131
CGAACGCC	0.0398
AGACGAAT	0.0921
CCATATCC	-0.0494
CCTTTCGA	0.142
ACGTTTAG	0.33
AGTTTAGA	-0.186
TCTGCTCA	-0.168
CATACGAA	0.451
AGGAAACG	0.281
CAGTACGG	0.27
ACCCCCCA	-0.296
CGTACCGC	0.47
CAAACGAC	0.442
GGCGATAC	0.0112
GCGTACAA	0.243
GCAGGCCA	-0.00078
GTAAACGA	0.485
CTTGTGAA	-0.226

Sequence	PBM E-score
AGCGCTGC	-0.158
GGATACCA	-0.0853
GCAAACAA	0.0626
AATCGTAA	0.333
ATCGTTGG	-0.0634
AAACGGTC	0.293
CCCGTACG	0.402
ACATACGA	0.466
CACGACTA	-0.0786
GATCGTAA	0.387
CAAATGCC	-0.27
ACGAGAGT	0.328
GGGTCGTA	0.439
ACGGGTCG	0.267
AAGCATTC	-0.157
CACCGTAG	0.0943
GCAGGGGC	-0.243
CACGGACG	-0.0335
ACACGATA	0.152
AGTTCCAC	0.0665
CTTCGTTA	0.303
AAATCTGA	-0.168
AGATCAGC	-0.106
ACCTGGCT	-0.059
GTGTTTCA	-0.0721

Sequence	PBM E-score
ACTAAGGA	0.1
GCCTAGCA	-0.213
AGGAGAAA	-0.281
CAGGTACA	-0.23
CACGAACG	0.312
CACGACGC	0.119
AGGTCGTC	0.106
CCATTTGC	-0.0821
GGTATAAC	0.0372
GGATCGAA	0.251
GGAGCACA	-0.107
GACGAGTC	0.115
CATTACGA	0.289
AGAGGGAC	-0.0884
GGGAACCC	0.0178
CGGCTCCC	-0.0756
GTCGCATA	0.369
GAACGGGA	0.327
GGTTAAAC	0.116
GGTCGTAA	0.417
AGTACGCG	0.197
ACGCCACC	-0.0558
ACTACTAG	-0.0821
ACGAGCTC	0.39
CACTGCTG	-0.147

Sequence	PBM E-score
AGGTTTGC	-0.153
CAAGTGCA	-0.24
CTTCGTGA	0.209
AAGTATAT	0.0727
ACTCGTTG	0.274
CGTATACG	0.489
TCTCTTCA	-0.0952
GCGGTAAA	0.173
CCACAAGA	-0.185
AATCGTAT	0.427
AATGTACG	0.331
TACGACTA	0.438
AGTTTACC	-0.0268
AACCGGAG	-0.0216
AATGTGCT	0.00418
CAGTTCCA	-0.0209
TCCGTAGA	-0.0285
GGCGGCAC	0.0476
CTACGGGA	0.146
AAAATACG	0.372
GGAGTTGA	0.0109
ATCCTTTA	-0.159
GGAAACAA	0.0422
CTCAACAG	-0.193
ATACGATC	0.457

Sequence	PBM E-score
GAATCGCA	-0.0229
AAGTACGC	0.0885
ATTACGAG	0.38
AATACGCT	0.121
ACGCGGGA	0.062
ATTCTAAC	-0.0713
AAACGCAT	0.0604
TCGAGCGA	0.0676
AGTTTATA	0.15
ATCAACCA	-0.154
AAACGAAT	0.453
TACGATCA	0.443
ACGACGCA	0.412
AACGATAG	0.345
AAGACGCG	-0.012
GGTACACC	0.0576
CGTACTAC	0.382
ACGAGCCC	0.365
ACGTCGTC	0.175
ACGACAAC	0.366
CCGGAACC	-0.0325
CATACCCC	-0.0887
ACTTCGAG	-0.105
CGGCCATC	-0.22
CATATACC	-0.0901

Sequence	PBM E-score
GAGTACGC	-0.0338
ATCGTACA	0.465
ATTTACGG	0.31
CGTACTAG	0.342
ACGGGAGA	0.0694
AATACGTC	0.0846
CGTACCAA	0.444
CTAGAACA	-0.0457
CCGTCTTC	-0.175
ACGACAGC	0.319
CACGTTAA	0.00208
CCACGACC	0.00845
ATACGATA	0.458
GATCCGGC	-0.0487
GGCGATGA	-0.00497
GTCCCCCA	-0.157
CCTATGGA	-0.192
TCCGTACA	0.379
CTCGTACA	0.489
ATAAATTA	0.326
GCAGGGCA	-0.18
GTTAACGA	0.408
